# In PubChem BioAssay (NCI):
# About 83,000 compounds went through this panel and 20% of them were active in at least one assay; those are over-represented in the sample as a whole.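 Testing used 96-well plates and a 48-hour single-concentration exposure. Example: -40 means 40% of the starting cells died.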 Unmarked numbers belong to inactive results. Active and inactive are the calls of the source. Rule for the calls: active = growth percent below 10; inactive = the rest.
# Tests used:
# Experiment in all cases: NCI-60 one-dose screen, 48 h (100 = growth as untreated, 0 = no growth, -100 = all killed)
# Details in all cases: 10 µM unless noted
# SK-MEL-2 melanoma = system: SK-MEL-2 melanoma
# EKVX NSCLC = system: EKVX NSCLC
# SN12C renal = system: SN12C renal
# UO-31 renal = system: UO-31 renal
# TK-10 renal = system: TK-10 renal
# ACHN renal = system: ACHN renal
# CAKI-1 renal = system: CAKI-1 renal
# CCRF-CEM leukemia = system: CCRF-CEM leukemia
# MOLT-4 leukemia = system: MOLT-4 leukemia
# A498 renal = system: A498 renal
Structure (SMILES),growth (SK-MEL-2 melanoma),growth (EKVX NSCLC),growth (SN12C renal),growth (UO-31 renal),growth (TK-10 renal),growth (ACHN renal),growth (CAKI-1 renal),growth (CCRF-CEM leukemia),growth (MOLT-4 leukemia),growth (A498 renal)
Nc1nc(Nc2ccccc2SSc2ccccc2Nc2nc(N)nc(-c3ccc(I)cc3)n2)nc(-c2ccc(I)cc2)n1,103%,52.2%,23.4%,-92.2% (active),104%,19.2%,59.7%,50.3%,71.7%,
COc1ccc2c(c1)C(=Nc1cc(OC)c(OC)c(OC)c1)C(=O)N2,76.8%,97%,97.3%,46.9%,136%,88.5%,122%,81.1%,104%,
N#Cc1c(-c2ccccc2)cc(-c2ccccc2)n(CCC(=O)O)c1=O,9.85% (active),76.8%,69.1%,63.1%,75.6%,67.1%,46.4%,54.9%,49.4%,
O=C1OC2(c3ccccc31)c1ccccc1-c1ccccc12,65%,87.9%,90.4%,65.7%,82.7%,101%,62.3%,72.4%,82.9%,
N#Cc1c(-c2ccccc2)cc(-c2ccccc2)n(CCCCCCC(=O)O)c1=O,88.8%,92.5%,99.2%,82.7%,105%,98.8%,97.7%,106%,98.4%,
COc1ccc2[nH]c(=O)c(CNc3ccc(Nc4nccc(-c5ccc(Cl)cc5)n4)cc3)cc2c1,87%,94%,87.1%,64%,102%,90.1%,97.6%,75.7%,48.4%,
c1ccc2nc(N/N=C3\CCCCC3C3CCCCC3)ccc2c1 (configuration not stated),34.6%,33.5%,59.4%,60.9%,72.8%,44.5%,43.4%,7.99% (active),6.97% (active),
COc1ccc2c3c(ccc2c1)C(=O)/C(=C\O)CC3,99.8%,78.5%,100%,96.6%,93.4%,102%,105%,72.4%,88.4%,
Nc1nc(Nc2ccccc2SSc2ccccc2Nc2nc(N)nc(-c3cccc(Cl)c3)n2)nc(-c2cccc(Cl)c2)n1,105%,90.5%,62.1%,83.9%,154%,88.8%,75.5%,68.1%,80.4%,
COc1ccc2c(c1)[n+](=O)c(/C=C/C(=O)c1cc(OC)c(OC)c(OC)c1)c(C)n2[O-],56%,71.3%,40.5%,49.1%,62.9%,47.7%,,-25.9% (active),0.943% (active),99.3%
Cc1ccccc1NC(=O)N/C(N)=N/c1nc2ccccc2s1,37.6%,39.6%,40%,54.6%,67%,39.2%,38.8%,14.2%,14.9%,
O=[N+]([O-])c1cc([N+](=O)[O-])c(N2CCCC2)cc1NN=C(c1ccc(O)cc1)c1ccc(O)cc1,-47.6% (active),90.5%,128%,-78.1% (active),131%,46.9%,91.9%,55.3%,57.3%,
O=C(Nc1ccccc1)c1cc(-n2cnc([N+](=O)[O-])c2)cc(-n2cnc([N+](=O)[O-])c2)n1,103%,107%,103%,92.3%,112%,100%,,89.3%,94.2%,114%
COC(=O)Nc1ccc2ccc3c(NC(=O)OC)ccc4ccc1c2c43 (tested in a mixture with another compound),52.8%,68.1%,68.4%,42.1%,85.9%,59%,50.7%,54.4%,35%,
Cc1cc(C)c(C(=O)c2cccs2)c(C)c1,100%,117%,94%,67.8%,96.2%,108%,95.2%,97.9%,104%,
N#CC1c2ccccc2C=CN1C(=O)N(c1ccccc1)c1ccccc1 (configuration not stated),88.2%,102%,76.1%,36.5%,32.1%,12.3%,2.37% (active),3.82% (active),3.19% (active),
O=C(O)C1C(c2ccccc2)c2ccccc2C(O)C1CO (configuration not stated),98.7%,119%,98.1%,78.2%,102%,97.3%,112%,92.9%,104%,
CCN(CC)c1ccc(/C=C/C(=O)c2cccc(NS(C)(=O)=O)c2)cc1,83.1%,57.6%,40.3%,37.2%,25.6%,37.7%,,13.3%,8.78% (active),22.8%
N#Cc1c(-c2ccccc2)cc(-c2ccccc2)n(CCCCC(=O)O)c1=O,96.6%,89.4%,96.8%,86%,99.9%,100%,86.8%,87.7%,107%,
C/C=C(/C(=C/C)c1ccc(O)cc1)c1ccc(O)cc1,44.9%,35.7%,42.8%,38.1%,,38.4%,42.1%,17.1%,34%,31.4%
CCSc1nc(Nc2ccc(S(=O)(=O)Nc3ccon3)cc2)c(C#N)c(-c2cccc(Br)c2)n1,119%,87.7%,99.2%,102%,,91.3%,87.8%,77.7%,72.6%,93.7%
C[C@H]1O[C@@H](O[C@H]2[C@@H](O)C[C@H](O[C@H]3[C@@H](O)C[C@H](O[C@H]4CC[C@]5(C)C6C[C@@H](O)[C@]7(C)[C@@H](C8=CC(=O)OC8)CC[C@]7(O)C6CC[C@@H]5C4)O[C@@H]3C)O[C@@H]2C)C[C@H](O)[C@@H]1O (some centres not stated),-72.8% (active),-100% (active),-61.7% (active),-82.4% (active),,-75.8% (active),-100% (active),-56.6% (active),-33.7% (active),-33% (active)
Cn1cnc([N+](=O)[O-])c1Sc1nc(N)nc2nc[nH]c12,17.8%,27.9%,43.6%,16.9%,,72.7%,38.4%,13.5%,11.3%,43.6%
CC(=O)Nc1ccc(C(=O)COc2ccc(/C=C3\CCc4ccccc4C3=O)cc2)cc1,77.8%,99.8%,103%,33.2%,,103%,94.8%,89.4%,78.8%,66.3%
CC1C(=O)NC2=Nc3ccccc3C(=O)NN21 (configuration not stated),96%,88.3%,99.7%,64%,,93.8%,94.5%,97.3%,94.3%,116%
NS(=O)(=O)c1cc(C2(O)NC(=O)c3ccccc32)ccc1Cl (configuration not stated),113%,108%,101%,76.4%,,90.7%,93.9%,98.9%,93.6%,129%
N#Cc1c(-c2ccc(F)cc2)n2c(nc1=O)SC(=O)C2=O,92%,91.3%,91.1%,110%,,90.3%,86.4%,85.4%,90.5%,70%
CC(=O)N1N=C(c2ccc(Nc3ccnc4cc(Cl)ccc34)cc2)CC1c1ccc(Cl)cc1 (configuration not stated),54.1%,36.4%,61.9%,24.1%,,34.1%,44.7%,31%,34.2%,43.9%
